Consider 84 compounds from the supplement of paper PMC4723716.

Whole data set: some 3,600 compounds, median “viability index relative to DMSO control” near 0.81, cut for the lowest 2% near 0.13. The list comes from a sample in which the lowest values are over-represented; it also holds similar structures and randomly drawn compounds.
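Also: Saponin-lysis sexual stage assay in serum-free medium: MitoTracker Red CMXRos staining plus saponin, high-content imaging, particle count per well divided by plate mean of DMSO wells.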

In the test the test system is Plasmodium falciparum NF54 stage V gametocytes. The test is described as follows: viability index relative to DMSO control (fraction); higher = less gametocyte killing. As to conditions: 1.25 µM, incubation time: 72 h.
In turn, `CC(=NNC(=O)c1ccc(C)cc1)c1ccccn1` had a viability index of 0.294.
`COc1ccccc1NC1=CC(=NS(=O)(=O)c2ccc(F)cc2)c2ccccc2C1=O` displayed a viability index of 0.189.
`CC1(C)C2CCC(C2)C1(C)NC(=S)NN=Cc1ccccn1` (centres undefined) came in with a viability index of 0.0373.
`O=[N+]([O-])c1ccc2nc(NC3CCCCC3)c(NC3CCCCC3)nc2c1`: the viability index came to 0.86.
Turning to `N=c1n(CCN2CCCCC2)c2ccccc2n1CC(O)COc1ccc(Cl)cc1` (centres undefined), the viability index was 0.746.
In turn, `CCOC(=O)C1CCN(C(=O)c2c(C)oc3c2C(=O)c2ccccc2C3=O)CC1` registered a viability index of 0.0992.
`Cc1ccc(Nc2nc(-c3ccccn3)cs2)cc1`: the viability index is 0.127.
With `CC(=O)N(C1=C(N(C)C)C(=O)c2ccccc2C1=O)c1ccc(Cl)cc1`, the viability index turned out to be 0.208.
In the case of `CCCc1ccc(C(=O)NC(=O)c2ccccc2O)cc1` it was 1.05.
Compound `O=[N+]([O-])c1ccc(S(=O)(=O)N2CCN(C(=S)NCc3ccccc3)CC2)cc1` gave a viability index of 0.163.
In the case of `O=[N+]([O-])c1cc(Br)c(Nc2ccccc2)c([N+](=O)[O-])c1` it was 0.0522.
`CC(=O)N(C1=C(N2CCCC2)C(=O)c2ccccc2C1=O)c1ccc(F)c(F)c1` gave a viability index of 0.743.
As to `CCC(C)(C)c1ccc(Oc2ccc(NC(=O)c3ccc([N+](=O)[O-])o3)cc2)cc1`, the viability index stood at 0.362.
With `O=C(Nc1ccc(-c2nc3ccccc3[nH]2)cc1)c1ccc(-c2ccc(Cl)cc2)o1` the figure was 0.725.
On to `Cc1ccnc(Nc2nc(-c3ccccn3)cs2)c1`, for which the viability index stood at 0.0192.
`N=c1c2c(n(Cc3ccccc3)c3c1CCC3)CCC2` returned a viability index of 0.87.
For the compound `COc1ccc(NC(=O)NCc2cccn2Cc2ccc(F)cc2)cc1OC`, the viability index was determined as 0.952.
Consider `CC(NC(=O)C(=O)N1CCCCC1)C(c1cccs1)N1CCOCC1` (centres undefined), for which the viability index stood at 0.787.
In turn, `O=C(Nc1ccc2oc(-c3ccccc3F)nc2c1)c1ccc([N+](=O)[O-])o1` had a viability index of 0.128.
`O=C(Nc1ccc(-c2nc3ccc(NC(=O)c4ccc(Br)o4)cc3[nH]2)cc1)c1ccc(Br)o1` showed a viability index of 1.1.
`CC(=O)N(C1=C(N2CCCC2)C(=O)c2ccccc2C1=O)c1cccc(F)c1` displayed a viability index of 1.
The compound `CC(C)c1ccc2c(c1)c1c3c([n+](C)ccn32)CCC1` yielded a viability index of 1.22.
In the case of `CC(=O)Nc1ccc(-c2nc3c4ccccc4c4ccc(I)cc4c3[nH]2)cc1` it was 0.762; in that of `COc1ccc(-c2c[n+](CC(=O)c3cccc(OC)c3)c3n2CCC3)cc1`, 0.74.
As to `COc1ccc2sc(Nc3nc(-c4ccccn4)cs3)nc2c1`, the viability index turned out to be 0.876.
Compound `CCn1c(C=CN(C)c2ccccc2)[n+](CC)c2cc(Cl)ccc21` returned a viability index of 1.
In the case of `Cc1ccc(-c2nc3cc(NC(=O)c4ccc(Cl)cc4Cl)ccc3o2)cc1` it was 1.32; in that of `COC(=O)c1ccc(C=NNc2cc(C)nc3ccc(OC)cc23)cc1`, 0.0573; in that of `O=C(c1ccccc1)N1CCc2nc(Cc3ccc(F)cc3Cl)sc2C1`, 0.708.
Compound `CC1CCN(c2nncc3ccccc23)CC1` came in with a viability index of 0.777.
`CC(=O)N(C1=C(N2CCC(C)CC2)C(=O)c2ccccc2C1=O)c1cccc(F)c1` displayed a viability index of 0.892.
Consider `O=C(O)CCNc1ccccc1[N+](=O)[O-]`, for which the viability index was 0.971.
For `CCOC(=O)c1c(Cl)nnc(-c2ccccc2)c1-c1ccccc1`, the viability index is 0.
In the case of `Cc1ccc2ccc3ccc(C)nc3c2n1` it was 0.0302.
Compound `CN(C)CCN1CCN(c2ccnc3cc4ccccc4cc23)CC1` showed a viability index of 0.84.
`CCOC(=O)C1=C(C)N(CCNc2ncc(C(F)(F)F)cc2Cl)C(=O)CC1` returned a viability index of 1.04.
Consider `Cc1c2ccccc2cc(Cc2ccccc2)[n+]1C`, for which the viability index was 0.76.
The compound `CCOC(=O)C1=C(C)NC2=C(C(=O)C(C(=O)OCC)C(c3ccc(OC)cc3)C2)C1c1ccc(OC)c(OC)c1` (centres undefined) displayed a viability index of 0.683.
Turning to `CCOC(=O)c1oc2cc(O)c(CC)cc2c(=O)c1-c1ccc2c(c1)OCO2`, the viability index worked out at 1.09.
The compound `CC(=O)N(C1=C(N(C)C)C(=O)c2ccccc2C1=O)c1ccc(Cl)c(Cl)c1` yielded a viability index of 0.257.
In the case of `COc1ccc(S(=O)(=O)N=C2C=C(Nc3ccccc3)C(=O)c3ccccc32)cc1` it was 0.232; in that of `O=C1C(Nc2ccc(O)cc2)=CC(=NS(=O)(=O)c2cccs2)c2ccccc21`, 0.306.
In turn, `O=C(Nc1ccc(F)c(F)c1)c1ccccc1[N+](=O)[O-]` yielded a viability index of 1.03.
For the compound `COc1cncc(-c2cncc(-c3ccc(Oc4ccccc4)cc3)n2)c1`, the viability index worked out at 0.899.
In turn, `CCC(=O)NC(c1cccc([N+](=O)[O-])c1)c1ccc2cccnc2c1O` (centres undefined) displayed a viability index of 1.12.
Regarding `COc1cccc(CNc2cc(C(=O)NCCNC(C)=O)cc(S(=O)(=O)N(C)C)c2)c1OC`, the viability index is 1.32.
In turn, `Cc1cc(C)n(-c2ccc(NC(=O)C3CCN(Cc4cc(C)c(C)o4)CC3)cc2)n1` gave a viability index of 0.926.
Take `O=C1OC(c2ccccc2)=NC1=C(Cl)Cl`: the viability index was 1.1.
`O=C(Nc1ccccc1C(=O)O)c1cccc(NC(=O)c2ccco2)c1` showed a viability index of 0.73.
`CC1CCN(C(=O)C(C)N(c2ccccc2)S(C)(=O)=O)CC1` (centres undefined) gave a viability index of 0.917.
In turn, `O=C(Nc1ccc(-c2nc3ccccc3[nH]2)cc1)c1ccc(Cl)c(Cl)c1` registered a viability index of 1.03.
On to `Cc1cc(N2CCC(C)CC2)nc2ccc(NC(=O)c3ccc([N+](=O)[O-])o3)cc12`, for which the viability index turned out to be 0.12.
The compound `O=C(Nc1ccc(-c2nc3cc(NC(=O)c4cccs4)ccc3[nH]2)cc1)c1cccs1` came in with a viability index of 1.05.
With `CC(=O)N(C1=C(N(C)C)C(=O)c2ccccc2C1=O)c1ccc(F)c(F)c1` the figure was 0.0288.
In the case of `Nc1ccc(C(=O)Nc2ccc(-c3nc4ccccc4o3)cc2)cc1` it was 0.703; in that of `Cc1cc(Nc2cccc(Cl)c2)nc2ccc(NC(=O)c3cccnc3)cc12`, 0.912.
In the case of `O=C(CC1OC(=O)c2ccccc21)c1ccc(Cl)cc1` (centres undefined) it was 0.496.
In turn, `O=[N+]([O-])c1ccc(Nc2nc(NN=Cc3ccccc3I)nc(Nc3ccccc3)n2)cc1` displayed a viability index of 0.985.
`COc1ccc(C=NNc2cc(C)nc3ccccc23)cc1` registered a viability index of 0.946.
With `C=CC[n+]1cccc2c3ccccc3ccc21` the figure was 0.706.
With `CCOc1ccc(C=C(C#N)c2nc3ccccc3[nH]2)cc1OC`, the viability index came out at 0.837.
Compound `O=C1CN(C(=O)CCC2CCCC2)C(c2ccc(F)cc2)c2cc(Cl)ccc2N1` (centres undefined) came in with a viability index of 0.751.
As for `CC(C)(C)c1ccc(Cn2nnc3c(O)nc(C4CCN(C(=O)c5ccccc5)CC4)nc32)cc1`, the viability index came to 0.736.
In the case of `O=C(CNCCc1ccccc1)NC(c1ccccc1)c1ccccc1`, the viability index turned out to be 0.761.
The compound `CC1(C)Cc2c(sc(NC(=O)CCl)c2C#N)CO1` showed a viability index of 0.556.
For `CCN1C(=Cc2sc3ccccc3[n+]2C)C=Cc2ccc(C)cc21`, the viability index was 0.51.
`Cc1cc(I)ccc1N1C(=O)C2C3c4ccccc4C(CO)(c4ccccc43)C2C1=O` (centres undefined) had a viability index of 1.06.
Compound `CCCNC1=C(N(C(C)=O)c2ccc(C)cc2)C(=O)c2ccccc2C1=O` gave a viability index of 0.0531.
`COc1ccc(NC(=O)c2cnn(-c3ccccc3)c2NC(=O)c2ccco2)cc1`: the viability index came to 0.846.
In the case of `O=c1c(=O)n(Cc2cccc(C(F)(F)F)c2)ccn1CCc1ccccc1`, the viability index was 0.751.
Compound `Cc1cc2nc(NC(=N)N)nc(C)c2cc1C` gave a viability index of 0.718.
`CCOC(=O)c1c(NC(=O)Cc2ccc([N+](=O)[O-])cc2)sc2c1CCCC2` registered a viability index of 1.02.
For the compound `CC(=O)N(C1=C(N2CCOCC2)C(=O)c2ccccc2C1=O)c1ccc(F)c(F)c1`, the viability index was determined as 0.0694.
Turning to `O=C(Nc1ccc2oc(-c3ccc(I)cc3)nc2c1)c1ccc([N+](=O)[O-])o1`, the viability index amounted to 0.0302.
Compound `COc1ccc2nc(Nc3nc(-c4ccccn4)cs3)sc2c1` gave a viability index of 0.331.
`COc1ccc(CNC2CCN(c3cccc(NC(=O)C4CC4)c3)CC2)cc1` returned a viability index of 1.12.
In the case of `Oc1c(C(Nc2ccccn2)c2ccc(Br)cc2)ccc2cccnc12` (centres undefined), the viability index was determined as 1.1.
For the compound `Cc1ccc(CN2C(=O)C(O)(CC(=O)c3ccccc3)c3ccccc32)cc1` (centres undefined), the viability index is 0.914.
As for `CC(NCCN1CCNCC1)c1cc(C(C)(C)C)cc2c1CCC2(C)C` (centres undefined), the viability index amounted to 0.104.
Consider `Cc1ccc2c(c1)C(C)(c1ccc(Cl)cc1)CC(C)(C)N2C(=O)COc1ccc2ccccc2c1` (centres undefined), for which the viability index is 0.826.
With `O=C1CC(c2cccc([N+](=O)[O-])c2)c2cc3c(cc2N1)OCO3` (centres undefined), the viability index stood at 0.839.
In the case of `CCOC(=O)c1cnc2c(OC)cccc2c1Nc1ccc(C(C)=O)cc1` it was 1.27; in that of `Oc1c(CN2CCN(Cc3ccc4cccnc4c3O)CC2)ccc2cccnc12`, 0.601; in that of `CC(C)CN1C(=O)c2ccccc2C(C(=O)Nc2cccc(Cl)c2)C1c1cccs1` (centres undefined), 0.209.
